The record followed here is ChEMBL document CHEMBL3988442, “University of Dundee, Small-Polar-MMV Screening Library” (2021).

The structures appear in SMILES notation. In all, about 48,000 compounds went through this assay and about 13,000 (27%) showed an effect of 50% or more. This is one part of the list.

For the test, the system named is Wolbachia pipientis. Kind of test: Anti-Wolbachia Cell-Based Screen. In kind it is functional. Also on record: scale not given: in the data most compounds retested in dose-response had high values. As to conditions: 5 µM.
In the case of `CN(C(=O)Cc1c[nH]c2ccccc12)C1CCN(c2ccccn2)CC1`, the “Percent Effect” value is given as -5.005%.
Regarding `Cc1ccc(CCNC(=O)N2CCCC(Cc3nccn3C)C2)cn1` (stereo unspecified), the “Percent Effect” value was -1.285%.
Take `CN1CCCC(CNS(=O)(=O)N2CCc3ccccc3C2)C1` (stereo unspecified): the “Percent Effect” value was 2.763%.
Regarding `C=C(C)COc1ccccc1C(=O)N(C)C(C)c1c(C)n[nH]c1C` (stereo unspecified), the “Percent Effect” value is -35.55%.
The same measure for `COCC1CCN(S(=O)(=O)N2C[C@@H](C)[C@](O)(C3CC3)C2)CC1`: -6.27%; for `Cc1nn(C)c2nc(N(Cc3ccccc3)CC3CCCO3)sc12` (stereo unspecified): 6.104%.
As for `O=C(Nc1cc(-c2ccccc2)on1)N1CC[C@H](O)C1`, the “Percent Effect” value is -19.05%.
As to `CCCn1cnc2c1CN(S(=O)(=O)c1ccc(F)cc1)[C@H](C(=O)OC)C2`, the “Percent Effect” value was -2.883%.
As for `CCn1nc(C)c(CCn2ccnc2-c2cc3n(n2)CCCNC3)c1C`, the “Percent Effect” value was -7.012%.
Turning to `Cc1ccc(O)c(C(=O)N2CCC(CN3CCCCCC3)CC2)c1`, the “Percent Effect” value amounted to 5.424%.
The same measure for `O=C1CCC2(CCCN(C(=O)C3CCCC3)C2)CN1CCc1c[nH]cn1` (stereo unspecified): -4.42%; for `Cc1noc(-c2cccnc2N2CCOC(C)(c3cnn(C)c3)C2)n1` (stereo unspecified): -3.53%.
Consider `Cc1cn2c(n1)CCC(NC(=O)c1cnc(C)nc1C(C)C)C2` (stereo unspecified), for which the “Percent Effect” value was 1.666%.
`Cc1cccc(N2CCN(C(=O)CN3CCC(C(N)=O)CC3)CC2)c1`: the “Percent Effect” value was 3.313%.
In the case of `COc1ccc(CC(=O)N2CCC[C@@H](N)[C@@H]2c2ccccc2F)cc1.Cl`, the “Percent Effect” value was 65.32%.
With `NC(=O)c1cccc(CC2CCN(C(=O)CCc3cccc(F)c3)C2)c1` (stereo unspecified), the “Percent Effect” value is -3.46%.
For the compound `CC1CN(C(=O)c2ccn(-c3cccc(Cl)c3)n2)CCO1` (stereo unspecified), the “Percent Effect” value was determined as 3.639%.
For `CCN1CCC2(C1)CN(S(=O)(=O)c1cn(C)cn1)C2.O=C(O)C(F)(F)F.O=C(O)C(F)(F)F`, the “Percent Effect” value was 110.7%.
`CN1CCN(C(=O)c2ncn3c2CN(C)S(=O)(=O)c2ccccc2-3)CC1.O=C(O)C(F)(F)F`: the “Percent Effect” value stood at 82.4%.
Take `Cn1cccc1C(=O)N1CCC2(CCN2c2ncccn2)C1.O=C(O)C(F)(F)F` (stereo unspecified): the “Percent Effect” value is recorded as 93.48%.
As for `Cc1cnc2n(c1=O)C(CC(=O)NCc1ccco1)CS2` (stereo unspecified), the “Percent Effect” value was 71.35%.
`CC(NC(=O)Nc1ccccc1CN1CCOCC1)c1nccs1` (stereo unspecified): the “Percent Effect” value is 15.83%.
Take `Cc1cnn(-c2ccc(S(=O)(=O)N(C)CC(C)(CO)CO)cc2F)c1`: the “Percent Effect” value amounted to -2.822%.
The same measure for `Cc1nccn1C1CCCN(C(=O)c2cccc(S(C)(=O)=O)c2)C1` (stereo unspecified): 94.78%.
In the case of `NS(=O)(=O)CCNC(=O)CCc1cc(Br)cs1`, the “Percent Effect” value was 1.171%.
Regarding `O=C(Cn1ccc(=O)c2ccccc21)Nc1cnccc1O`, the “Percent Effect” value is given as 11.9%.
The same measure for `CC(C)c1cccc(-n2cc(O)c(C(=O)O)n2)c1`: 39.26%; for `Cc1nc2n(n1)CC(NCc1ccccc1OCC(=O)N(C)C)CC2` (stereo unspecified): 1.473%.
Turning to `CC(C)c1cc(NCC(O)c2ccccn2)n2nccc2n1` (stereo unspecified), the “Percent Effect” value is 16.27%.
On to `Cc1noc(C)c1CCC(=O)N1CCOCC1CCc1cnccn1` (stereo unspecified), for which the “Percent Effect” value was 115.4%.
In the case of `Cc1nc(NCc2noc(C3CCCO3)n2)c2ccsc2n1` (stereo unspecified), the “Percent Effect” value came out at 190.8%.
With `O=S1(=O)c2ccccc2C(O)CN1CCO` (stereo unspecified), the “Percent Effect” value amounted to 120.8%.
`CNC(=O)c1ccc(-c2ccc(CNC(=O)COC)cc2)nc1C`: the “Percent Effect” value was determined as 125.2%.
In the case of `Cc1ccc(NC(=O)N2CCCC2)c(OCC2CCCO2)c1` (stereo unspecified), the “Percent Effect” value is given as 97.39%.
Regarding `Cn1ncc2c(=O)[nH]c(CN3CCCc4cc(F)ccc43)nc21`, the “Percent Effect” value is reported as -1.731%.
Under `O=C(NCC1CCCO1)c1coc(Cn2cnc3ccccc32)n1` (stereo unspecified) stands 1.583%.
For the compound `CNc1ncc(CN(C)Cc2cc(O)c3cccc(Cl)c3n2)cn1`, the “Percent Effect” value was -16.65%.
With `N#Cc1cnc(NC2CCN(C(=O)C3CCCCC3)CC2)c(Cl)c1`, the “Percent Effect” value is given as 1.1%.
Turning to `Cn1nnnc1SCC1COc2ccccc2O1` (stereo unspecified), the “Percent Effect” value was 100.3%.
Under `CN1Cc2ccccc2CC2(CCN(C(=O)N3CCOCC3)CC2)C1=O` stands 102.4%; under `CCS(=O)(=O)N1CCC(c2cc3n(n2)[C@@H](C(F)(F)F)C[C@@H](C)N3)CC1`, -9.512%.
With `O=C1C(N2CCN(c3ccc(O)cc3)CC2)CCN1C1CCOCC1` (stereo unspecified), the “Percent Effect” value was -11.86%.
Turning to `O=C(COc1ccccc1F)N1CCCCC1c1ccn2ccnc2n1` (stereo unspecified), the “Percent Effect” value was found to be 107.9%.
The same measure for `CC(C)(C)OC(=O)N1CCCN(c2nnc(C3CC3)s2)CC1`: 1.365%.
Under `COCC1COCCC12CCN(S(=O)(=O)c1ccccc1)CC2` (stereo unspecified) stands 111.6%.
Take `CSc1ncccc1C(=O)N1C[C@H]2CC[C@@H]1CN(c1ncccn1)C2`: the “Percent Effect” value is -10.71%.
As for `CCn1cncc1CNc1ccc(-c2nc(CC(C)C)no2)cn1`, the “Percent Effect” value is listed as 7.108%.
For the compound `CCc1cnc(CNC(=O)NCCCO)s1`, the “Percent Effect” value amounted to 97.97%.
Regarding `CN1CC(Nc2ccc(Br)cc2C#N)CCC1=O` (stereo unspecified), the “Percent Effect” value is -7.586%.
For `CC(=O)Nc1cc(C(=O)N2CCOCC2c2ccc(C)o2)ccc1F` (stereo unspecified), the “Percent Effect” value is -2.563%.
Under `CCN1C(=O)CCC12CCCN(Cc1nccs1)C2.O=C(O)C(F)(F)F` (stereo unspecified) stands 30.34%.
Take `CC1CCC(NCCCN2CCOCC2)CC1` (stereo unspecified): the “Percent Effect” value came to -18.43%.
As for `Cc1cc(C)n(CCCC(=O)N2CC[C@H]3NCCC[C@]3(CO)C2)n1`, the “Percent Effect” value is given as -1.122%.
In the case of `CC(=O)N1CCOC2(CCCN(Cc3ccc(N(C)C)cc3)C2)C1` (stereo unspecified), the “Percent Effect” value was -2.682%.
In the case of `CC(NC(=O)Cn1cc(-c2ccccc2)cn1)C1CC1` (stereo unspecified), the “Percent Effect” value came out at 82.35%.
Turning to `Cc1nnc(-c2cccc(N3CCC(NC(C)CC(C)C)CC3)c2)s1` (stereo unspecified), the “Percent Effect” value is given as 13.1%.
Turning to `COCc1nn(C(C)C)c2c1CCN(Cc1ccc(C)s1)C2.O=C(O)C(F)(F)F`, the “Percent Effect” value is reported as 2.652%.
For the compound `Cc1sc2c(C3CCNCC3)nc(Nc3cccc(F)c3)n2c1C.Cl`, the “Percent Effect” value was 83.53%.
Under `CC(=O)N1CCCC(Cc2cnc(-c3c(C)nn(C)c3C)cn2)C1` (stereo unspecified) stands 146.7%.
For the compound `CN(Cc1ccncn1)C(=O)C1(Oc2ccc(Cl)cc2)CCNCC1`, the “Percent Effect” value is listed as -1.2%.
Under `O=C(NCCN1CCCCCC1)c1cccc(Cl)c1Cl` stands -3.616%; under `Fc1cccc(-c2n[nH]cc2-c2nc(CN3CCOCC3)no2)c1`, 25.75%; under `CC(C)N(Cc1ccc(C#N)cc1)C(=O)NCCNc1ncccn1`, -6.799%.
In the case of `O=C(NC1CC1)[C@H]1CC[C@@H]2[C@@H](CCN2c2ncc(F)cn2)O1.O=C(O)C(F)(F)F`, the “Percent Effect” value is reported as -10.92%.
In the case of `Cc1nc(CC2CCCN(Cc3nc(N)c4ccccc4n3)C2)no1` (stereo unspecified), the “Percent Effect” value came to -1.933%.
In the case of `CC1=N[C@@]2(CC[C@@H]3CN(Cc4ccccc4F)C[C@@H]32)C(=O)N1C`, the “Percent Effect” value worked out at 100.6%.
As to `Cc1noc(C2CCN(C(=O)c3ccc(NC4CC4)nc3)CC2)n1`, the “Percent Effect” value is -4.487%.
`CC(C)COC(=O)N1CC(=O)N(CCCc2ccccc2)CC(O)C1` (stereo unspecified): the “Percent Effect” value turned out to be 111%.
The same measure for `O=C(CNc1nc(C2CC2)ns1)N1CCc2sccc2C1`: -3.427%; for `COc1ccc(-n2nc(C)c(C(C)=O)c2C)cc1C(N)=O`: 0.6017%; for `COCCNC(=O)Cn1c(-c2ccc(Cl)cc2)nc(C)c(CCO)c1=O`: 140%.
For `Cc1nc(N2CCCC2)nc(N2CCC(O)(C(=O)O)CC2)c1C`, the “Percent Effect” value was -11.99%.
`Cc1cc(C)n(C2CCCN(C(=O)c3cccc4[nH]ncc34)C2)n1` (stereo unspecified): the “Percent Effect” value was 4.56%.
Under `Cc1c[nH]c(CN(C)c2nc(C3CCCC3)nc3c2cnn3C)n1` stands -9.015%.
Consider `O=C(O)C(F)(F)F.O=C(c1cnccn1)N1CCCC2(CCN(Cc3ccsc3)CC2)C1`, for which the “Percent Effect” value was determined as 106.6%.
As for `O=C(CCCn1cncn1)NC1(c2ccc(Cl)cc2)CCC1`, the “Percent Effect” value is on record as -16.99%.
For `CC(C)c1cc(N2CCC(NS(C)(=O)=O)C2)nc(C(C)C)n1` (stereo unspecified), the “Percent Effect” value is listed as 107.7%.
`COCCNC(=O)c1sc(Nc2ccc(Cl)cn2)nc1C`: the “Percent Effect” value is reported as 19.38%.
With `CCc1noc(C)c1C(=O)N1CCCN(Cc2csc(C)n2)CC1`, the “Percent Effect” value worked out at 18.09%.
Under `COc1ccc(N2CCN(C(=O)Cn3nccc3C)CC2(C)C)cc1` stands 3.492%.
Turning to `CN1CC(C(=O)NCCc2ccc3c(c2)OCCO3)CC1=O` (stereo unspecified), the “Percent Effect” value amounted to 92.09%.
With `Cc1nc(CN2C(=O)C[C@H]3[C@H]2CCN3CC2CCOC2)cs1.O=C(O)C(F)(F)F` (stereo partly specified), the “Percent Effect” value turned out to be 100.2%.
Consider `O=C(NCc1ccc(Cl)cc1)[C@@H]1Cc2[nH]cnc2CN1CC1CC1`, for which the “Percent Effect” value is 10.78%.
As for `CCCn1cc(-c2ccnc(NC3CCCc4ccccc43)n2)c(C)n1` (stereo unspecified), the “Percent Effect” value is given as 2.739%.
Regarding `CCC1CN(C(=O)c2cc(CN(C)CCc3ccccc3)on2)CCO1` (stereo unspecified), the “Percent Effect” value is listed as -31.04%.
On to `COc1ccccc1CC(C)(C)NC(=O)CNS(C)(=O)=O`, for which the “Percent Effect” value is listed as -9.621%.
As for `OC1(CN2CCCCC2)CCN(Cc2c[nH]c(CC3CCCC3)n2)C1` (stereo unspecified), the “Percent Effect” value was 5.378%.
For the compound `O=C(O)C(F)(F)F.O=C([C@H]1CC[C@@H]2[C@@H](CCN2Cc2ccsc2)O1)N1CCOCC1`, the “Percent Effect” value is reported as -4.642%.
The same measure for `COc1ccccc1N1CCC(CNCc2cccc(OC)c2OC)C1` (stereo unspecified): 0.729%; for `Cc1nc(C)n(C2CCCN(C(=O)c3ccccc3C)C2)n1` (stereo unspecified): 3.222%.
The same measure for `CN1CCN(C2CCN(CCOc3ccc(Cl)cc3)CC2)C1=O`: 110.5%; for `Cc1noc(C)c1CN1CCn2cc(CN3CCCCC3)nc2C1.O=C(O)C(F)(F)F`: 100%.
As to `CCNC(=O)[C@@H]1C[C@H](NC(=O)c2ccccc2C#N)CN1CCCSC`, the “Percent Effect” value turned out to be -7.827%.
The same measure for `Cc1cc(N(C)CCN(C)C2CCCC2)n2nc(C)cc2n1`: 9.952%; for `O=C(NC1CCOCC1)c1cccc(C2CCCNC2)c1` (stereo unspecified): 85.12%; for `CC(C)Nc1ncccc1C(=O)NCc1cnc(N(C)C)n1C`: 23.22%.
For `Cc1cc2c(=O)n3c(nc2s1)CCN(C(=O)c1ccncc1)CC3`, the “Percent Effect” value was -15.49%.
Turning to `CNC(=O)c1cn2cc(-c3cccc(Cl)c3)n(CC=C(C)C)c(=O)c2n1`, the “Percent Effect” value came to 3.943%.
The same measure for `CC(C)c1cc(NC(=O)CN2CCc3cncnc3C2)on1`: -4.855%; for `O=c1c(CN2CCOCC2)coc2ccc(Cl)cc12`: 14.49%; for `Cc1cc(F)ccc1CNCCn1cccn1`: -2.042%.
Take `Cc1cc(C)c2c(c1)C(NCc1nnc3n1CCC3)CCCO2` (stereo unspecified): the “Percent Effect” value is -14.27%.
`Cc1ccc(CN2CCc3onc(C(=O)N4CCCC4)c3C2)o1.O=C(O)C(F)(F)F`: the “Percent Effect” value came out at 105.8%.
As for `CN1CC(C(=O)NCCc2ccc3c(c2)OCO3)CC1=O` (stereo unspecified), the “Percent Effect” value amounted to 94.15%.
Turning to `O=C(O)C(F)(F)F.O=C(c1cc[nH]n1)N1CCC(F)(F)C2(CCN(c3ccccn3)C2)C1` (stereo unspecified), the “Percent Effect” value came out at -20.89%.
On to `COc1ccc2cc(C(=O)N3CC[C@H](CO)[C@H](O)C3)n(C)c2c1`, for which the “Percent Effect” value is recorded as -6.471%.
